Laboratory results: PubChem BioAssay (EPA / NIEHS)
Records with an inconclusive call do not appear. Active and inactive are the calls of the source. The calls were made as follows, unless noted: active = hit-call score of the fitted dose curve at least 0.9, where 1 is the maximum; inconclusive = response in the unintended direction; inactive = score below 0.9.

Tests used:
[1] = biological target: Cellular tumor antigen p53 (Homo sapiens) (UniProt P04637); assay: TOX21_p53_BLA_p2_ratio: Tox21 HCT-116 p53 Agonism Beta-lactamase Assay, Ratio, Phase 2 (AID 2283592)
Sequence of Cellular tumor antigen p53 (Homo sapiens) (P04637 whole entry, looked up): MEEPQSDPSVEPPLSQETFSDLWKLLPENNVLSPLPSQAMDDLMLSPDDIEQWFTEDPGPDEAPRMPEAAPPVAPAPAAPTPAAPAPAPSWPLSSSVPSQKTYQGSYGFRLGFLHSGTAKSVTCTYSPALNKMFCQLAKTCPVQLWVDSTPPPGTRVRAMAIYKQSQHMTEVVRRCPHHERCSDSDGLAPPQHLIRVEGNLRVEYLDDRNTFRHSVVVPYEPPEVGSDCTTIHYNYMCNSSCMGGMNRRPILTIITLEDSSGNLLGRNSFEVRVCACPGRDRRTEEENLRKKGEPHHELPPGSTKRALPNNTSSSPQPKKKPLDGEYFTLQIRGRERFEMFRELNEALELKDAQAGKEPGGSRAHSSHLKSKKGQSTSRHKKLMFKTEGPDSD
Outline: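 Ratio endpoint: beta-lactamase cleavage of CCF4-AM, blue (460 nm) over green (530 nm). HCT116 reporter line; 16 h treatment, 37C; substrate 2 h RT.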

[2] = TOX21_p53_BLA_p3_viability: Viability Assessment in the Tox21 HCT-116 p53 Agonism Beta-lactamase Assay, Phase 3 (AID 2283593);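 also: cells exposed to compound for 16 h before reading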
Outline: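 HCT116 cells, 4000/well, dosed 5 h after plating by pin transfer (217-fold dilution from DMSO stock) and incubated 16 h at 37C, 5% CO2. Viability read as ATP luminescence with CellTiter-Glo after 30 min at room temperature.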

[3] = biological target: Cellular tumor antigen p53 (Homo sapiens) (UniProt P04637); assay: TOX21_p53_BLA_p3_ratio: Tox21 HCT-116 p53 Agonism Beta-lactamase Assay, Ratio, Phase 3 (AID 2283596)
Outline: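 Cells were seeded at 4000/well, rested 5 h at 37C, then dosed with DMSO compound solutions (217-fold dilution) for 16 h. CCF4-AM substrate was loaded for 2 h at room temperature, and the 460/530 nm emission ratio was fitted for gain of signal versus DMSO.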

[4] = TOX21_p53_BLA_p4_viability: Viability Assessment in the Tox21 HCT-116 p53 Agonism Beta-lactamase Assay, Phase 4 (AID 2283597);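 also: hits lower the luminescence signal meaning cytotoxicity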
Outline: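 Cytotoxicity was inferred from loss of CellTiter-Glo luminescence. HCT116 cells had been dosed with compounds after 5 h plating, incubated 16 h at 37C and 5% CO2, and exposed to the CCF4-AM substrate for 2 h.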

[5] = biological target: Cellular tumor antigen p53 (Homo sapiens) (UniProt P04637); assay: TOX21_p53_BLA_p5_ratio: Tox21 HCT-116 p53 Agonism Beta-lactamase Assay, Ratio, Phase 5 (AID 2283599)
Outline: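 HCT-116 p53-bla cells (4000/well) plated 5 h, dosed with compound (217-fold DMSO dilution) for 16 h at 37 C; CCF4-AM substrate 2 h at room temperature. Activity is the 460/530 nm emission ratio (405 nm excitation), fitted in gain-of-signal direction versus DMSO.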

[6] = biological target: Cellular tumor antigen p53 (Homo sapiens) (UniProt P04637); assay: TOX21_p53_BLA_p4_ratio: Tox21 HCT-116 p53 Agonism Beta-lactamase Assay, Ratio, Phase 4 (AID 2283601)
Outline: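 HCT-116 p53 beta-lactamase reporter cells (4000/well) preincubated 5 h, then compound (217-fold dilution of DMSO stock) for 16 h at 37C. CCF4-AM substrate added 2 h at room temperature; 460/530 nm emission ratio fitted upward versus DMSO.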

[7] = TOX21_p53_BLA_p5_viability: Viability Assessment in the Tox21 HCT-116 p53 Agonism Beta-lactamase Assay, Phase 5 (AID 2283600)
Outline: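 Luciferase-coupled ATP quantitation of cells treated for 16 h (37C, 5% CO2) with test chemicals delivered in DMSO via a 217-fold dilution; 4000 cells/well; reagent incubated 30 min at room temperature before luminescence reading.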

[8] = CCTE_Harrill_HTTr_Viability_MCF7: CCTE's 6-hour Cell Viability Assessment for the High-Throughput Transcriptomics (HTTr) Platform, in MCF-7 cells cultured in DMEM + 10% fetal bovine serum, Harrill Lab (AID 2284010; active = hit-call score of the fitted dose curve at least 0.9, where 1 is the maximum; inactive = score below 0.9)
Outline: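 Eight-point concentration series, six-hour exposure. Propidium iodide exclusion imaged to assess membrane integrity as a cytotoxicity readout; bidirectional fitting was done with DMSO as negative control and activity baseline.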

[9] = CCTE_Harrill_HTTr_Apoptosis_MCF7: CCTE's 6-hour Apoptosis Assessment for the High-Throughput Transcriptomics (HTTr) Platform, in MCF-7 cells cultured in DMEM + 10% fetal bovine serum, Harrill Lab (AID 2284011; active = hit-call score of the fitted dose curve at least 0.9, where 1 is the maximum; inactive = score below 0.9)
Outline: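 MCF-7 cells in DMEM + 10% fetal bovine serum were exposed to chemicals for 6 hours over an eight-point dilution series. Caspase-3/7 activation was imaged by high content imaging with CellEvent Caspase 3/7 Green; bidirectional fitting used DMSO as baseline.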

[10] = CCTE_Harrill_HTTr_CellCount_MCF7: CCTE's Cell Proliferation Assessment for the High-Throughput Transcriptomics (HTTr) Platform, Harrill Lab (AID 2284012);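 also: count of Hoechst-stained nuclei per well by high-content imaging in MCF-7 cells; cells exposed to compound for six hours; intended direction is loss of nuclei count meaning fewer cells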
Outline: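 For this full-screen endpoint, MCF-7 cultures received eight compound dilutions for six hours. Well nuclei counts from Hoechst imaging were analyzed relative to DMSO.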

Measured: outcome

CCCc1c2oc(C(=O)O)cc(=O)c2cc2c(=O)cc(C(=O)O)n(CC)c12
inactive: [1] | [2] | [3] | [4] | [5] | [6]

CC(C)(C)NC[C@H](O)COc1nsnc1N1CCOCC1
inactive: all assays above
